# Source: ChEMBL document CHEMBL3988442, “University of Dundee, Small-Polar-MMV Screening Library” (2021)
# In all, about 53,000 compounds went through this assay and about 900 (1.7%) showed an effect of 50% or more. Only a selection was taken, and strong results are over-represented in it overall.
# Test system: Mycobacterium tuberculosis
# Assay: Cornell - Phenotypic assay to identify agents that inhibit growth of Mycobacterium tuberculosis
# Format: functional
# Set-up: scale not given: direction of the effect not stated beside the values
# Settings: 10 mM as filed; unlikely as a test dose
row,Structure (SMILES),Percent Effect [%]
1,Cc1cc(C)n(CCN2CCC(N(C)Cc3nnc(C)n3C)C2)n1 (stereo unspecified),-7.03
2,CCc1cc(N(C)Cc2ccnc(C)c2)n2nc(C)c(C)c2n1,-23.54
3,CCOC(=O)C1(Cc2ccccc2-c2ccccc2OC)CCNCC1.Cl,1.496
4,Cc1csc(CN2CC(CO)Oc3ccccc32)n1 (stereo unspecified),26.95
5,O=C(O)C(F)(F)F.O=C1Nc2ccccc2C12CCN(Cc1cccs1)CC2,50.44
6,Oc1ccc(N2CCN(Cc3ccc(F)cc3Br)CC2)cc1,105.2
7,Cn1cc(-c2csc(N3CCN(C(=O)OC(C)(C)C)CC3)n2)cn1,78.03
8,CO[C@@H]1CCN(Cc2nccs2)C[C@@H]1Cc1ccccc1.O=C(O)C(F)(F)F,17.77
9,NC(=O)C1CCCN(c2ccc(CNC(=O)c3cnsn3)cc2)C1 (stereo unspecified),-38.73
10,O=C(c1ccccc1F)N1CC[C@@H]2CN(c3ncccn3)CCO[C@@H]2C1,12.82
11,CC(C)Oc1cccc(C(O)CNC(=O)Nc2cccs2)c1 (stereo unspecified),105
12,O=C(NCC(O)c1ccoc1)Nc1c(F)cccc1F (stereo unspecified),6.365
13,Cc1cccc(CN2CCC(C3Nc4ccccc4S(=O)(=O)N3)CC2)n1 (stereo unspecified),-13.88
14,Cc1cc(N2CCOCC2)ccc1NC(C)c1nc(C(C)(C)C)no1 (stereo unspecified),76.4
15,C=C/C=c1\c(=C/C)oc2c(NCc3ccccc3)nc(C)nc12,70.49
16,CC(C)Cn1ccc2c(NC(=O)c3n[nH]c4c3CCC4)cccc21,50.74
17,FC(F)(F)c1ccc(-c2cc(NC3CCNCC3)nc3[nH]ccc23)nc1,3.154
18,O=C(c1cc(C2CC2)on1)N1C[C@H]2CC[C@](O)(c3ccc(F)cc3)[C@H]2C1,6.085
19,COc1ccc(N(c2ccccc2)c2ccc(C(=O)O)s2)cc1,73.26
20,O=C(Nc1cccc(N2CCCC2)c1)C1CCCN1c1nccs1 (stereo unspecified),57.22
21,CCOCCNC1(c2ccc(Cl)cc2)CCOCC1,-7.005
22,CC(C)NC(=O)NCC(Cc1ccc(F)cc1)C(N)=O (stereo unspecified),-16.75

row,Structure (SMILES),Percent Effect [%]
1,Cc1cc(N2CCC(Cc3ccncc3)C2)ncn1 (stereo unspecified),-20.77
2,NC1(c2nc(-c3cccs3)cc(=O)[nH]2)CCCC1,-47.24
3,CC[C@@H]1N(CC2CC2)CCC[C@]12CCC(=O)N2CCOC.O=C(O)C(F)(F)F,52.28
4,O=C(NCCOc1ccccc1)NCC(O)c1cccs1 (stereo unspecified),1.907
5,O=C(C1CCCC1)N1CCCC1c1nnc2n1CCCCC2 (stereo unspecified),-1.073
6,CC(=O)N1CCC[C@@H](NCc2c[nH]c3ccccc23)[C@@H]1c1ccc(C)s1.Cl,66.32
7,NC1(c2nc(-c3ccccc3)cc(=O)[nH]2)CCCC1,17.2
8,Cc1nnc(CN2CCCC2c2ccsc2)o1 (stereo unspecified),14.43
9,Cc1ccc(C)c(CNC(=O)NC(C)(C(=O)O)c2ccco2)c1 (stereo unspecified),50.37
10,CC(Nc1nc(-c2ccccc2)nc2c1CCNCC2)c1nccs1 (stereo unspecified),28.69
11,COC1CCN(S(=O)(=O)NCC2COc3ccccc3C2)CC1 (stereo unspecified),23.14
12,CC(=O)Nc1nc(C(=O)NCc2ccc(N3CCCC3)nc2)cs1,-0.1463
13,CC(C)Nc1cc(-c2c[nH]nc2C2CCN(C(=O)C3CC3)C2)ccn1 (stereo unspecified),31.29
14,CC1(C(=O)NCCCOc2ccccc2F)CC(=O)N2C=CC=CC2=N1 (stereo unspecified),24.68
15,O=C(Cc1cccs1)NCc1ccnc(C2CCCOC2)n1 (stereo unspecified),6.218
16,O=C(NS(=O)(=O)c1cccnc1)C1CC(c2ccccc2)=NO1 (stereo unspecified),35.93
17,CS(=O)(=O)NC[C@H]1OC[C@H]2CN(CCc3ccccc3)CC[C@H]21.O=C(O)C(F)(F)F,1.676
18,Cc1cnc(NC(=O)c2csc(NCC(C)C)n2)s1,60.38
19,CC(=O)Nc1cc(C2CC2)nn1-c1nc(C)c(C)c(=O)[nH]1,-29.54
20,O=C(C1=CCCC1)N1C[C@@H]2COC[C@]2(COCc2ccncc2)C1,-20.46
21,O=C(O)C(F)(F)F.O=C1COC2(COCCN(Cc3ccsc3)C2)CN1c1ccoc1 (stereo unspecified),-47.88
22,Cc1nnc(SCC(=O)c2cc3c(cc2Cl)NC(=O)C3)o1,14.6

row,Structure (SMILES),Percent Effect [%]
1,COc1ncc(-c2c(C#N)c(N)nc3c2CCc2[nH]ccc2-3)cn1,19.25
2,Cc1nc(-c2ccc(CO)cc2)cc(C2CCNCC2)n1.Cl,12.1
3,CCOCC1CN(C(=O)c2ccnnc2)Cc2cnn(CC)c21.O=C(O)C(F)(F)F (stereo unspecified),10.27
4,O=C(C[S+]([O-])Cc1csc(C2CCCC2)n1)NC1CCCC1 (stereo unspecified),8.301
5,Cc1ccc(-c2cc(N)c(=O)n(C(C)C(=O)NC(C)C)n2)o1 (stereo unspecified),26.87
6,CN(Cc1nnc(C2CC2)n1C)C1CCN(Cc2ccncc2)C1 (stereo unspecified),-21.05
7,CCS(=O)(=O)Nc1cnn(Cc2cccc(Cl)c2)c1,-14.58
8,Cc1cc(C)cc(CN2CCN(C(=O)CCc3n[nH]c(C)n3)CC2=O)c1,-36
9,CCc1ccccc1-c1cc(C)nc(N)n1,13.97
10,COCCOc1ccc(NCc2cccc3cn[nH]c23)cn1,0.8667
11,Cc1cc(-n2cnnn2)n2ncnc2n1,-30.4
12,C[C@@H]1CN(C(=O)C2CCS(=O)(=O)CC2)CC[C@@]1(O)C1CCOCC1,26.03
13,Cc1cnc(CN(Cc2ccccc2)CC(O)c2cccs2)cn1 (stereo unspecified),-16.83
14,COCCN1CC[C@]2(CN(C(=O)c3ccc[nH]3)C[C@H]2C)C1=O,14.18
15,CC1(CNC(=O)NCc2ccsc2)CCCS1 (stereo unspecified),1.003
16,O=C(CC1COCCN1)N1CCC(N2CCc3ccccc3C2)CC1 (stereo unspecified),-14.32
17,COc1c(CC2CC(C(=O)O)=NO2)c(Br)c2c(c1OC)OCO2 (stereo unspecified),14.91
18,CC(C)CN1Cc2nc(N)ncc2C1=O,0.3963
19,CC(C)Nc1oc(-c2ccc(S(=O)(=O)N(C)C)o2)nc1C#N,-45.52
20,Cc1noc(CN(CCO)Cc2cc(Br)ccc2F)n1,29.28
21,Cc1ccc(-c2cc(N)c(=O)n(CC(=O)NCC3CC3)n2)s1,90.74
22,NC(=O)C1CN(C(=O)Nc2ccccc2SC2CCCC2)CCO1 (stereo unspecified),18.89

row,Structure (SMILES),Percent Effect [%]
1,CN(C)c1ncc(C2Nc3cc(Cl)ccc3C3=NCCCN32)cn1.Cl (stereo unspecified),8.449
2,C[C@@H]1CN(C(=O)c2cc(COc3ccc4c(c3)OCO4)[nH]n2)C[C@H](C)O1,3.14
3,Cc1cccc(CN2C[C@@H]3CN(C(=O)C4CCOC4)C[C@@H]3C2=O)c1 (stereo partly specified),4.733
4,COCc1cc(N(C)Cc2c(C)nn(C)c2C)n2nccc2n1,-21.67
5,COC(=O)c1ccc(N2CCC(c3ccccc3)CC2)nn1,26.44
6,O=C(Cn1ccnc1)N1CCCC(OCc2cccnc2)C1 (stereo unspecified),-41.24
7,CCc1ccc(CN(CCCn2ccnc2)Cc2ccc(C)s2)o1.O=C(O)CC(O)(CC(=O)O)C(=O)O,67.99
8,Cc1ccc(N2CCCN(C(=O)c3n[nH]c4c3CCC4)CC2)nn1,19.39
9,CCN1CCc2cc(-c3cncn3CCNC3CCS(=O)(=O)C3)ccc21.Cl (stereo unspecified),12.29
10,CC(=O)N1CCC(C(=O)NC2CCc3nccn3C2)CC1 (stereo unspecified),-4.558
11,COCC(=O)N1CCOC(c2cccc(-c3cncnc3)n2)C1 (stereo unspecified),-11.99
12,COc1cc(C(=O)N2CC(Oc3ccccc3Cl)C2)ccn1,25.67
13,NC(=O)c1cc2c(nc1Oc1ccccc1CN1CCCCC1)CCC2,23.43
14,CC(=O)N1CCC(c2nccnc2-c2ccc(C(=O)O)cc2)CC1,-19.35
15,CC(=O)N1CCCC1CCc1ccnc(-c2cncnc2)c1 (stereo unspecified),56.86
16,CCc1csc(C2CCCN(C(=O)c3ccc(=O)n(CC)n3)C2)n1 (stereo unspecified),-10.64
17,CNc1ncc(CN(C)c2nccc(CCC(F)(F)F)n2)cn1,50.32
18,Cc1nn(C)cc1-c1cc(C(=O)NCC(C)(C)c2ccccc2F)n[nH]1,-16.11
19,O=C1CCC(=O)N1c1nn(Cc2ccc(F)cc2)cc1Cl,-47.77
20,NC(=O)c1cnc(NC2CCN(c3ccccc3)CC2)c(Cl)c1,48.08
21,CC[C@@H]1N(Cc2ccsc2)CCC[C@]12CCC(=O)N2C.O=C(O)C(F)(F)F,2.508
22,CCC(O)c1nc2c([nH]1)CC(C)(C)CNC2=O (stereo unspecified),-22.87

row,Structure (SMILES),Percent Effect [%]
1,Cc1ccc(CN(CCCn2ccnc2)Cc2cccs2)s1.O=C(O)CC(O)(CC(=O)O)C(=O)O,40.45
2,N#CCCN(CCC#N)C(=O)CN1CCCC1Cc1cccc(F)c1 (stereo unspecified),5.513
3,Cc1cccc(OCCN2CCC(c3ccnn3CCO)CC2)c1,-13.34
4,COCCCN(CCOC)C(=O)Nc1ccc(C)cc1C,-5.189
5,CCc1ccc(NC(C(N)=O)c2ccc(F)cc2)cc1 (stereo unspecified),17.32
6,COc1ccc(S(=O)(=O)N2CCCC3(CCCN3S(C)(=O)=O)C2)cc1 (stereo unspecified),103.2
7,Cl.NC(Cc1nc(-c2ccccc2)no1)c1ccccc1 (stereo unspecified),19.6
8,O=C(NCCC(O)c1ccoc1)Nc1cccs1 (stereo unspecified),106.1
9,O=C(O)c1cc(/C=C/c2ccccc2)ncn1,65.58
10,CN(C)CC1(O)CCN(C(=O)Cc2ccc(Cl)c(Cl)c2)C1 (stereo unspecified),-11.99
11,N#Cc1ncn(CC(=O)Cc2c(F)cccc2Cl)n1,41.98
12,N#Cc1cccc(NC2CC(=O)N(C3Cc4ccccc4C3)C2)n1 (stereo unspecified),53.28
13,Cc1nn(C)cc1C(=O)N1CCC(C(=O)c2nc3ccccc3s2)CC1,26.37
14,CCS(=O)(=O)N1CCC2(CC1)CN(c1cccnc1)C(=O)CO2.O=C(O)C(F)(F)F,-1.862
15,Cn1cc(CNC2CCCOc3c2ccc2ccccc32)cn1 (stereo unspecified),52.41
16,O=C(O)C(F)(F)F.O=C(c1ccccc1F)N1CCC2(CC1)CC(Oc1ccccn1)CO2 (stereo unspecified),20.39
17,CN(Cc1nc2ccccc2o1)CC1CCCN1c1cccnn1 (stereo unspecified),-25.78
18,Cc1ccccc1N1CCN(c2ccncn2)C(C)C1 (stereo unspecified),16.47
